High-throughput results (PubChem)
Rows were chosen to be rich in hits. Some 13% of all compounds tested hit in one or more screens of this group.
USP10 block – inhibitors of human USP10 deubiquitinase; purified USP10, Ub-rhodamine fluorescence, 60 min; inhibition, % at 20 µM; actives 1.1% (n = 47,000); AID 1645856, 2021
USP28 block – inhibitors of human USP28 deubiquitinase | purified USP28, Ub-rhodamine cleavage fluorescence, 30 min | AID 1645857, 2021 | inhibition, % at 25 µM | Ubiquitin carboxyl-terminal hydrolase 28 (Homo sapiens), Q96RU2 | actives 3% (n = 47,000)
USP30 inh – inhibitors of human USP30 deubiquitinase; Ubiquitin carboxyl-terminal hydrolase 30 (Homo sapiens), Q70CQ3; purified USP30, Ub-rhodamine cleavage fluorescence; inhibition, % at 25 µM; actives 5.3% (n = 47,000)
USP8 inh – inhibitors of human USP8 deubiquitinase; Ubiquitin carboxyl-terminal hydrolase 8 (Homo sapiens), P40818; purified USP8, Ub-rhodamine cleavage fluorescence, 30 min; inhibition, % at 20 µM; actives 4.2% (n = 47,000); AID 1645853, 2021
USP17 inh – inhibitors of human USP17 deubiquitinase; Ubiquitin carboxyl-terminal hydrolase 17-like protein 5 (Homo sapiens), A8MUK1; purified USP17, Ub-rhodamine cleavage fluorescence, 3 h; inhibition, % at 50 µM; actives 6.5% (n = 47,000)
USP7 block – inhibitors of human USP7 deubiquitinase; Ubiquitin carboxyl-terminal hydrolase 7 (Homo sapiens), Q93009; purified USP7, Ub-rhodamine cleavage fluorescence; inhibition, % at 20 µM; actives 0.3% (n = 47,000); AID 1645854, 2021
Numbers stand for hits. Rule as the data show it: active = inhibition above about 30%; inactive = the rest.

What do the screens show for `Cc1cc2n(n1)CCCN2C(=O)CCC(=O)Nc1ccccc1C(=O)c1ccccc1`?
USP10 block: inactive; USP28 block: inactive; USP30 inh: inactive; USP8 inh: inactive; USP7 block: inactive

How did CC(C)[C@H](NC(=O)C1CCN(C(=O)[C@@H](N)Cc2ccccc2)CC1)C(=O)NCc1ccc(F)cc1 do in these assays?
USP10 block: inactive; USP28 block: inactive; USP30 inh: inactive; USP8 inh: inactive; USP17 inh: inactive; USP7 block: inactive

What do the screens show for `CN1C[C@@H](NC(=O)c2ccc(F)cc2)C[C@H]1c1nc(-c2ccc(F)cc2)no1`?
USP10 block: inactive; USP28 block: inactive; USP30 inh: inactive; USP8 inh: inactive; USP7 block: inactive

Results for CCOc1ccc2nc(NCCc3ccc(Cl)cc3Cl)sc2c1 ?
USP10 block: inactive; USP28 block: 44.3; USP30 inh: inactive; USP8 inh: inactive; USP17 inh: inactive; USP7 block: inactive

How did CC(NCCc1ccc(Cl)cc1)c1nc2scc(-c3ccccc3)c2c(=O)[nH]1 (centres undefined) do in these assays?
USP10 block: inactive; USP28 block: inactive; USP30 inh: inactive; USP8 inh: inactive; USP17 inh: 35.0; USP7 block: inactive

How did Cc1ccc(S(=O)(=O)N[C@H](C(=O)N2CCC(C(=O)N[C@@H](Cc3ccccc3)C(=O)O)CC2)C(C)C)cc1 do in these assays?
USP10 block: inactive; USP28 block: inactive; USP30 inh: 31.9; USP8 inh: inactive; USP17 inh: inactive; USP7 block: inactive

What do the screens show for `COc1ccccc1-c1cc2n(n1)CCN(C(=O)c1cc3ccccc3n1C)C2`?
USP10 block: inactive; USP28 block: inactive; USP30 inh: inactive; USP8 inh: inactive; USP17 inh: inactive; USP7 block: inactive

Results for Cc1nc2ccn(Cc3ccco3)c(=O)c2cc1C(=O)NCCCc1ccco1 ?
USP10 block: inactive; USP28 block: inactive; USP30 inh: inactive; USP8 inh: inactive; USP17 inh: inactive; USP7 block: inactive

How did Nc1ccc(Oc2cccnc2)nc1 do in these assays?
USP10 block: inactive; USP28 block: inactive; USP30 inh: inactive; USP8 inh: inactive; USP17 inh: inactive; USP7 block: inactive

Results for CCOc1ccccc1-c1cc(NC(=O)c2cc3ccc4cccnc4c3[nH]2)on1 ?
USP10 block: 53.1; USP28 block: inactive; USP30 inh: 88.2; USP8 inh: 69.1; USP17 inh: 67.8; USP7 block: inactive

How did O=C(Nc1nc2c(ccc3ccccc32)s1)c1cccc(Br)c1 do in these assays?
USP10 block: inactive; USP28 block: inactive; USP30 inh: 65; USP8 inh: 36; USP17 inh: 47; USP7 block: inactive

Results for CC(=O)Nc1ccc(C(=O)Nc2cc(-c3ccccn3)no2)cc1 ?
USP10 block: inactive; USP28 block: inactive; USP30 inh: inactive; USP8 inh: inactive; USP17 inh: inactive; USP7 block: inactive

How did COc1cc(OC)cc(C(=O)NCc2[nH]nc3ccccc23)c1 do in these assays?
USP10 block: inactive; USP28 block: 31.2; USP30 inh: inactive; USP8 inh: inactive; USP17 inh: inactive; USP7 block: inactive

What do the screens show for `Cc1cc(C)c2c(NC(=O)c3cccc4ccccc34)nn(C)c2n1`?
USP10 block: inactive; USP28 block: inactive; USP30 inh: inactive; USP8 inh: inactive; USP17 inh: 49; USP7 block: inactive

How did Cc1ccc(C)c(N(CC(=O)Nc2ccc3c(c2)OCCO3)S(=O)(=O)c2ccccc2)c1 do in these assays?
USP10 block: inactive; USP28 block: inactive; USP30 inh: 30; USP8 inh: inactive; USP17 inh: inactive; USP7 block: inactive
